Data on seven compounds can be found in PubChem BioAssay (NCI).

This is part of a sample that, as a whole, favours compounds with a hit. Of some 83,000 tested, about 20% had one in any assay.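 Step 1: grow cells in 96-well plates. Step 2: add test compound at a single concentration. Step 3: incubate 48 h. Step 4: record percent growth.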 Unmarked numbers belong to inactive results. The source made the active and inactive calls. Rule for the calls: active = growth percent below 10; inactive = the rest.

Among the test systems are HCT-15 colon; HT29 colon; SNB-75 CNS; SNB-19 CNS; U251 CNS; PC-3 prostate; SK-MEL-5 melanoma; UACC-62 melanoma; LOX IMVI melanoma; SK-MEL-28 melanoma; SK-MEL-2 melanoma; EKVX NSCLC; SN12C renal; UO-31 renal; TK-10 renal; ACHN renal; CAKI-1 renal; A498 renal; CCRF-CEM leukemia; MOLT-4 leukemia.
Holding throughout (assay): NCI-60 one-dose screen, 48 h (100 = growth as untreated, 0 = no growth, -100 = all killed)
Conditions in all cases: 10 µM unless noted

`Nc1cc(C(=O)O)cc(-n2c(O)c(C=C3N=c4ccccc4=N3)sc2=S)c1`: the growth with HCT-15 colon is 103%; with HT29 colon, 108%; with SNB-75 CNS, 80.7%; in the experiment with SNB-19 CNS, 103%; with U251 CNS, 107%; with PC-3 prostate, 92.4%. Further, the growth in the experiment on SK-MEL-5 melanoma is 97.9%; in the experiment with UACC-62 melanoma it was 86.7%; in the experiment on LOX IMVI melanoma, 95.8%; with SK-MEL-28 melanoma, 104%; with SK-MEL-2 melanoma it was 101%; with EKVX NSCLC it was 99.4%. In addition, the growth in the experiment with SN12C renal is 95.8%; in the experiment on UO-31 renal, 69.5%; with TK-10 renal, 103%; in the experiment with ACHN renal it was 99%; in the experiment with CAKI-1 renal, 86.8%; in the experiment on A498 renal it was 102%. Moreover, the growth with CCRF-CEM leukemia is 106%; in the experiment with MOLT-4 leukemia it was 103%.

On to `Fc1ccc(/C=C/[C@@H]2C[C@@H](F)CCO2)cc1`, for which the growth with HCT-15 colon is 93.7%; in the experiment on HT29 colon it was 99.9%; with SNB-75 CNS, 99.3%; in the experiment with SNB-19 CNS it was 93.8%; in the experiment on U251 CNS, 111%; in the experiment on PC-3 prostate it was 43.6%. The growth in the experiment on SK-MEL-5 melanoma was 98%; in the experiment on UACC-62 melanoma, 90.9%; in the experiment with LOX IMVI melanoma, 96.9%; with SK-MEL-28 melanoma, 92.9%; with SK-MEL-2 melanoma it was 110%; with EKVX NSCLC, 97.3%. Besides, the growth in the experiment on SN12C renal was 100%; with UO-31 renal, 87%; in the experiment with TK-10 renal it was 94.2%; with ACHN renal it was 101%; in the experiment on CAKI-1 renal, 86.8%; in the experiment on A498 renal, 109%. For the same compound, the growth was 86.8% in the experiment on CCRF-CEM leukemia and 70.1% with MOLT-4 leukemia.

In the case of `Fc1ccc2[nH]cc(-c3nc(-c4c[nH]c5c(Cl)nccc45)cs3)c2c1`, the growth with HCT-15 colon was -39.6% (active); in the experiment with HT29 colon, 17.5%; in the experiment on SNB-75 CNS, 49.9%; in the experiment on SNB-19 CNS, 59.9%; with U251 CNS it was 13.8%; in the experiment with PC-3 prostate it was 31.5%. Further, the growth with SK-MEL-5 melanoma is 60.4%; in the experiment with UACC-62 melanoma, 24%; in the experiment with LOX IMVI melanoma, 16.2%; with SK-MEL-28 melanoma, 43.9%; with SK-MEL-2 melanoma, 73.4%; in the experiment on EKVX NSCLC, 63.2%. For the same compound, the growth in the experiment on SN12C renal was 65.9%; in the experiment on UO-31 renal, 21.8%; with TK-10 renal, 33.8%; in the experiment on ACHN renal, 17.7%; with CAKI-1 renal, 49.2%; in the experiment with A498 renal, 14%. Besides, the growth with CCRF-CEM leukemia was 28.5%; in the experiment on MOLT-4 leukemia it was 38.2%.

Turning to `COc1ccc(N/N=C/c2cn(-c3ccc(C(=O)O)cc3)nc2-c2cc3ccccc3oc2=O)cc1`, the growth is 30% in the experiment on HCT-15 colon; 63.1% in the experiment on HT29 colon; 82.1% in the experiment on SNB-75 CNS; 75.9% with SNB-19 CNS; 107% with U251 CNS; 63.5% in the experiment on PC-3 prostate. The growth is 39.5% with SK-MEL-5 melanoma; 22.6% in the experiment on UACC-62 melanoma; 25.7% with LOX IMVI melanoma; 69.5% in the experiment on SK-MEL-28 melanoma; 60.3% in the experiment on SK-MEL-2 melanoma; 46.6% in the experiment on EKVX NSCLC. Further, the growth with SN12C renal is 89.2%; in the experiment on UO-31 renal, 22.8%; in the experiment with TK-10 renal, 97.1%; in the experiment with ACHN renal, 28.6%; with CAKI-1 renal, 60.8%; in the experiment on A498 renal, 125%. Also, the growth with CCRF-CEM leukemia is 32.9%; with MOLT-4 leukemia, 34.6%.

With `NCCCNc1nc2ccccc2c2c(=O)c3cc(Cl)ccc3sc12`, the growth was -76.9% (active) with HCT-15 colon; -45.4% (active) in the experiment with HT29 colon; 47.9% in the experiment with SNB-75 CNS; 22.8% with SNB-19 CNS; -95.1% (active) in the experiment on U251 CNS; -18.9% (active) in the experiment with PC-3 prostate. For the same compound, the growth was 46.9% with SK-MEL-5 melanoma; -6.22% (active) in the experiment with UACC-62 melanoma; -90.5% (active) in the experiment with LOX IMVI melanoma; -30% (active) in the experiment on SK-MEL-28 melanoma; 41% in the experiment with SK-MEL-2 melanoma; 57.4% in the experiment with EKVX NSCLC. For the same compound, the growth is -66.5% (active) in the experiment on SN12C renal; -71.7% (active) in the experiment with UO-31 renal; 24.3% in the experiment on TK-10 renal; -37.2% (active) in the experiment on ACHN renal; 22.1% in the experiment with CAKI-1 renal; 70.2% with A498 renal. Also, the values for the growth with CCRF-CEM leukemia and with MOLT-4 leukemia were -28.5% (active) and -61.8% (active), respectively.

`N#Cc1c(-c2ccccc2)nc2c(c(-c3ccccc3)nn2-c2ccccc2)c1-c1ccc(N2CCCCC2)cc1`: the growth was 107% in the experiment on HCT-15 colon; 110% with HT29 colon; 84.2% in the experiment with SNB-75 CNS; 99.3% in the experiment on SNB-19 CNS; 96.8% with U251 CNS; 90.5% in the experiment on PC-3 prostate. Further, the growth with SK-MEL-5 melanoma is 99.2%; in the experiment with UACC-62 melanoma it was 92.8%; with LOX IMVI melanoma, 96%; with SK-MEL-28 melanoma it was 106%; in the experiment on SK-MEL-2 melanoma it was 110%; in the experiment with EKVX NSCLC, 99.5%. Also, the growth with SN12C renal was 99.4%; in the experiment on UO-31 renal, 84.9%; in the experiment on TK-10 renal it was 103%; with ACHN renal it was 101%; with CAKI-1 renal it was 86.1%; in the experiment with A498 renal, 97.7%. The growth was 96.5% in the experiment on CCRF-CEM leukemia and 95.5% in the experiment with MOLT-4 leukemia.

On to `Clc1ccc2nn3c4ccccc4c(OCCN4CCOCC4)nc3c2c1`, for which the growth was 89.8% in the experiment on HCT-15 colon; 95.5% with HT29 colon; 76.8% with SNB-75 CNS; 81.1% in the experiment with SNB-19 CNS; 84.5% with U251 CNS; 92.8% in the experiment on PC-3 prostate. Further, the growth in the experiment on SK-MEL-5 melanoma is 83.7%; with UACC-62 melanoma, 67.6%; with LOX IMVI melanoma, 84.2%; in the experiment on SK-MEL-28 melanoma it was 110%; in the experiment with SK-MEL-2 melanoma it was 112%; with EKVX NSCLC, 84.3%. In addition, the growth was 87.9% with SN12C renal; 49.2% in the experiment with UO-31 renal; 84.8% in the experiment with TK-10 renal; 70.7% in the experiment with ACHN renal; 50.4% in the experiment with CAKI-1 renal; 3.87% (active) with A498 renal. In addition, the growth in the experiment with CCRF-CEM leukemia is 96.2%; in the experiment with MOLT-4 leukemia, 95.3%.
